# A number with no mark means an inactive call. The list shows a part of the results. Activity calls are given as the source filed them.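 How the source made its calls, unless noted: active means inhibition above the mean plus 3 SD of solvent-only control wells, limit set per screening run (cut at about 16% in these data); inactive means the rest.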
# What was measured:
# [1] = blockers of IL-6 STAT3 signaling – U3A cells, luciferase, luminescence, confirmation (AID 1265;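 active means inhibition above the hit cutoff computed for the primary STAT3 screen, cut at about 44% in these data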;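 further: 0% = IL-6 plus DMSO and 100% = IL-6 plus nifuroxazide control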); conditions: IL-6 STAT3 luciferase reporter, at 5.7 µM, hits give high values, cell line lacks STAT1
# [2] = inhibition of TNF-alpha-driven NF-kB transcription – cell-based, HEK293T, luciferase, TNF-alpha stimulus, counter-screen for STAT3 inhibitor project, confirmation (AID 1308;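 active means inhibition above the mean of solvent-only control wells plus 3 SD, cutoff set per campaign, cut at about 13% in these data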;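 further: 0% = TNF-alpha with DMSO and 100% = TNF-alpha with MG high control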); conditions: HEK293T NF-kB luciferase reporter, TNF-alpha induced; at 5.7 µM; hits give high values
# [3] = inhibition of STAT1-driven transcription – cell-based, NIH 3T3, luciferase luminescence, IFN-gamma, counter-screen for STAT3 inhibitor project, confirmation (AID 1317); conditions: NIH 3T3 STAT1-luciferase reporter, IFN-gamma induced, at 5.7 µM, hits give high values;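 further: 0% = DMSO with IFN-gamma and 100% = nifuroxazide control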
# [4] = target: Serine protease HTRA1 (Homo sapiens) (UniProt Q92743); assay: confirming inhibition of human HTRA1 – biochemical, fluorescence polarization, confirmation (AID 540248;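 active means mean inhibition over three repeats above a set limit taken from the earlier primary screen, cut at about 37% in these data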;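 further: 0% = HTRA1 with DMSO and 100% = wells lacking HTRA1; inhibitors block probe binding so polarization drops and inhibition rises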); conditions: recombinant HTRA1, FP-rhodamine activity-based probe, at 5.96 µM, hits give high values
# [5] = target: Platelet-activating factor acetylhydrolase (Homo sapiens) (UniProt Q13093); assay: inhibition of plasma PAF acetylhydrolase – biochemical, fluorescence polarization, human, confirmation (AID 463230;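 active means mean inhibition of the triplicate above the hit cutoff set for the earlier primary screen, cut at about 25% in these data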;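 further: 0% = enzyme with DMSO and 100% = wells lacking pPAFAH enzyme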); conditions: recombinant pPAFAH, FP-Rh probe fluorescence polarization; at 3.39 µM; hits give high values
# [6] = reduced OD of T4-infected AddAB+ E. coli – absorbance, E. coli V3065, T4 phage, triplicate, AddAB inhibitor project, confirmation (AID 488942;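 active means mean inhibition above a set limit taken from the earlier primary screen, cut at about 13% in these data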;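 further: higher means less bacterial growth since AddAB block lets phage replicate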); conditions: E. coli V3065 expressing H. pylori AddAB, at 11.9 µM, hits give high values, T4 phage with gene 2 nonsense mutations
# [7] = reduced OD of phage-infected RecBCD+ V66 E. coli – absorbance, mutant T4 phage, counter-screen for AddAB inhibitor project (AID 488955;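 active means mean inhibition above the mean of solvent-only control wells plus 3 SD, cut at about 4% in these data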;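 further: optical density read after an 18 h incubation at 37 °C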); conditions: OD growth, at 11.9 µM, hits give high values
# [8] = bacterial growth inhibitors – absorbance, counter-screen for AddAB inhibitor project, confirmation (AID 488956; in the data active means inhibition above about 25%); conditions: bacterial viability, absorbance (AddAB counterscreen); at 11.9 µM; hits give high values
# [9] = target: Nuclear receptor coactivator 3 (Homo sapiens) (UniProt Q9Y6Q9); assay: NCOA3 GAL4-fusion reporter inhibition – cell-based, luminescence, quadruplicate, confirmation (AID 588792;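 active means mean inhibition over 43.08%, the solvent-only control mean plus 3 SD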;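 further: 0% = DMSO treated cells and 100% = gossypol at 36 µM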); conditions: HEK293 GAL4-SRC3 luciferase reporter, at 3.6 µM, hits give high values
# [10] = tested on: transactivating tegument protein VP16 (Human herpesvirus 1), Gal4-VP16 luciferase reporter; assay: repression of VP16-driven luciferase reporter – cell-based, luminescence, high throughput, counter-screen for SRC3 inhibitor project (AID 588794; in the data active means inhibition above about 30%); conditions: mammalian cells, at 3.6 µM, hits give high values
# [11] = target: Nuclear receptor coactivator 1 (Homo sapiens) (UniProt Q15788); assay: NCOA1 GAL4-fusion reporter inhibition – cell-based, luminescence, quadruplicate, confirmation (AID 588820;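 active means mean inhibition above 46.68%, the untreated control wells mean plus 3 SD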;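 further: 0% = DMSO wells and 100% = gossypol 36 µM treated wells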); conditions: HEK293 GAL4-SRC1 luciferase reporter, at 3.6 µM, hits give high values
# [12] = repression of VP16-driven luciferase reporter – cell-based, luminescence, high throughput, counter-screen for SRC1 inhibitor project (AID 588824; in the data active means inhibition above about 25%); conditions: cell-based VP16 transactivation luciferase luminescence; at 3.6 µM; hits give high values
# [13] = target: Photoreceptor-specific nuclear receptor (Homo sapiens) (UniProt Q9Y5X4); assay: retest of NR2E3-NCOR disrupting agonists – cell-based, luminescence, CHO-S two-hybrid, confirmation (AID 624378;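 active means average inhibition above a cutoff equal to the mean inhibition of all tested compounds plus one SD, cut at about 70% in these data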;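 further: 0% = DMSO in NR2E3 cells and 100% = DMSO in cells lacking NR2E3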); conditions: CHO-S mammalian two-hybrid NR2E3-NCOR, luciferase luminescence; at 3.98 µM; hits give high values
# [14] = nonselective effects on VP16 transactivation – cell-based, luminescence, CHO-S, high throughput, counter-screen for NR2E3 agonist project, confirmation (AID 624379;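 active means mean inhibition above a cutoff equal to the average over all tested compounds plus one standard deviation, cut at about 70% in these data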;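 further: 0% = DMSO with VP16-transfected cells and 100% = DMSO with cells lacking VP16; higher means less reporter light so more repression of VP16 activity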); conditions: CHO-S GAL4-VP16 luciferase reporter, at 3.98 µM, hits give high values
# [15] = StAR promoter reporter inhibitors, counter-screen for LRH-1 inverse agonist project, cell-based, luminescence, high throughput (AID 651611; in the data active means inhibition above about 28%); conditions: StAR promoter luciferase reporter counterscreen, at 3.6 µM, hits give high values
# [16] = target: Nuclear receptor subfamily 5 group A member 2 (Homo sapiens) (UniProt O00482); assay: NR5A2 activity suppression in reporter cells – cell-based, luminescence, confirmation (AID 651613; in the data active means inhibition above about 42%;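 further: HEK293T cells co-transfected with LRH-1 and StAR promoter luciferase reporter; 0% = vehicle wells and 100% = parental cells lacking receptor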); conditions: cell-based LRH-1 luciferase reporter, inverse agonism; at 3.6 µM; hits give high values
# [17] = target: Steroidogenic factor 1 (Homo sapiens) (UniProt Q13285); assay: inverse agonism at SF1 nuclear receptor – cell-based, luminescence, high throughput, counter-screen for LRH-1 inverse agonist project (AID 651614; in the data active means inhibition above about 44%;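 further: cells cotransfected with StAR promoter reporter and SF1 expression vector; 0% = vehicle on cells with receptor and 100% = vehicle on cells lacking receptor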); conditions: cell-based SF1 luciferase reporter, at 3.6 µM, hits give high values
# [18] = compounds suppressing VP16-driven luciferase signal – cell-based, luminescence, high throughput, counter-screen for LRH-1 inverse agonist project (AID 651615; in the data active means inhibition above about 33%); conditions: Gal4-VP16 luciferase reporter cells, at 3.6 µM, hits give high values
# [19] = VP16-driven transactivation reporter suppression – cell-based, luminescence, HEK293, counter-screen for COUP-TFII antagonist project (AID 687007; in the data active means inhibition above about 13%); conditions: HEK293 Gal4-VP16 luciferase reporter, at 8.5 µM, hits give high values
# [20] = target: COUP transcription factor 2 (Homo sapiens) (UniProt P24468); assay: retest of COUP-TFII reporter suppressors – cell-based, luciferase reporter, HEK293, triplicate, confirmation (AID 687008;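 active means mean inhibition over three repeats above a set limit taken from the earlier primary screen, cut at about 38% in these data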;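 further: 100% = cells given the luciferase reporter alone without the COUP-TF2 vector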); conditions: HEK293 NGFI-A luciferase reporter, luminescence; at 8.5 µM; hits give high values
# [21] = potentiators of IFN-gamma STAT1 reporter activity – cell-based, HTS, luciferase reporter, confirmation (AID 1262;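 active means activation above a set limit carried over from the earlier primary STAT1 screen, cut at about 140% in these data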;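 further: simple ratio to median IFN-gamma plus DMSO wells so 0% means no light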); conditions: NIH 3T3 STAT1-luciferase reporter, IFN-gamma potentiation, luminescence; at 5.7 µM; hits give high values; 100% = IFN-gamma EC80 alone, no compound
# [22] = enhancement of NF-kB transcriptional signalling – cell-based, HEK293T, luciferase luminescence, TNF-alpha, counter-screen for STAT1 activator project (AID 1306;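 active means activation above the mean of solvent-only control wells plus 3 SD, set per campaign, cut at about 130% in these data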;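 further: TNF-alpha given at a submaximal dose yielding about 80% of full reporter signal; values are well signal over median control so 100% means no change and 0% no light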); conditions: HEK293T NF-kB luciferase reporter, TNF-alpha stimulated, at 5.7 µM, hits give high values, 100% = TNF-alpha with vehicle only
# [23] = target: Signal transducer and activator of transcription 3 (Homo sapiens) (UniProt P40763); assay: enhancers of IL-6 STAT3 transcription – U3A cells, luciferase, luminescence, counter-screen for STAT1 activator project, confirmation (AID 1316;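 active means activation above the solvent-only control well mean plus 3 SD, set per plate batch, cut at about 110% in these data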;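 further: 0% = no luminescence and 100% = median IL-6 plus DMSO wells; higher means more STAT3 reporter activation so hits are non-selective activators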); conditions: U3A cells STAT3-luciferase reporter, IL-6, luminescence; at 5.7 µM; hits give high values; 100 = IL-6 alone, no compound effect; cells lack STAT1
# [24] = tested on: DAF-12 nuclear receptor (Heterodera glycines), GAL4-LBD fusion; assay: hgDAF-12 GAL4 fusion reporter activation, retest – cell-based, luminescence, HEK293, GAL4-LBD fusion, confirmation (AID 743050;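 active means mean activation over triplicate wells above the hit cutoff derived from the earlier primary screen, cut at about 11% in these data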;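 further: 0% = DMSO low control and 100% = 2 mM sodium butyrate high control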); conditions: HEK293 GAL4-hgDAF12 luciferase reporter, agonist mode; at 6.8 µM; hits give high values; percent of butyrate response
# [25] = target: Oxysterols receptor LXR-beta (Homo sapiens) (UniProt P55055); assay: nonspecific reporter activation via LXR – cell-based, luminescence, HEK293, H. glycines campaign, counter-screen for hgDAF-12 agonist project, confirmation (AID 743051;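 active means mean activation of the triplicate above a set limit carried over from the primary screen, none filed active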); conditions: HEK293 Gal4-LXR luciferase reporter, 24 h; at 6.8 µM; hits give high values
# [26] = suppression of KLF5 promoter-driven luciferase – DLD-1 cells, luminescence, confirmation (AID 1834;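 active means inhibition above a set limit taken from the earlier primary screen, cut at about 63% in these data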;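 further: 0% = DMSO wells and 100% = LY294002 at 200 µM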); conditions: DLD-1 KLF5 promoter firefly luciferase reporter, at 4 µM, hits give high values
# [27] = IEC-6 intestinal cell killing – luminescence, triplicate, cytotoxicity control for KLF5 inhibitor project (AID 1905; in the data active means inhibition above about 23%;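 further: cells exposed to compounds for 48 hours before viability read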); conditions: IEC-6 rat intestinal cells, viability luminescence; at 4 µM; hits give high values
# Photoreceptor-specific nuclear receptor (Homo sapiens), sequence (Q9Y5X4 whole entry, looked up): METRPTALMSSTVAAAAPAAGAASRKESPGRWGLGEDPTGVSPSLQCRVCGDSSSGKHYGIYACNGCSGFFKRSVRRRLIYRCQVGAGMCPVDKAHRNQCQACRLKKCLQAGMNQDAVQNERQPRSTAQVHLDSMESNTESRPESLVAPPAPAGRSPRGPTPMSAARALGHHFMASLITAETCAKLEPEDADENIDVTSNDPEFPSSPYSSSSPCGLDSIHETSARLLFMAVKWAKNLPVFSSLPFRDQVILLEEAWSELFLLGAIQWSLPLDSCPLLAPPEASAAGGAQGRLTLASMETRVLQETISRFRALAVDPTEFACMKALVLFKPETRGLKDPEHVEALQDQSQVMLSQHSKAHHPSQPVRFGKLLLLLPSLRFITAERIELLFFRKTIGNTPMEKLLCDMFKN
# Oxysterols receptor LXR-beta (Homo sapiens), sequence (P55055 whole entry, looked up, the tested form may be a part): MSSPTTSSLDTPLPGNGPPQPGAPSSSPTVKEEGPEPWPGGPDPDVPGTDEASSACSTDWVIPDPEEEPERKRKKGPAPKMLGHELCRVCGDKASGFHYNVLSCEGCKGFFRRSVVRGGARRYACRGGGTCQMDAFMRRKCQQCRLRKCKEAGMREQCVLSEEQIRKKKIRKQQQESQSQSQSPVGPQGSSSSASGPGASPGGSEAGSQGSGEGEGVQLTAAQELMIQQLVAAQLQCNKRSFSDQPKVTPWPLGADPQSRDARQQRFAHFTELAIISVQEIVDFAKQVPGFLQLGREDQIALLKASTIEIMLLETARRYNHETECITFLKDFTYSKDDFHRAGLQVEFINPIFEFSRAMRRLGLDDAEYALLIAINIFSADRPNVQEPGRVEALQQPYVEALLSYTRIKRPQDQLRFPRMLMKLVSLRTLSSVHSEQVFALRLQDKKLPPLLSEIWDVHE
# Nuclear receptor coactivator 3 (Homo sapiens), sequence (Q9Y6Q9 whole entry, looked up, the tested form may be a part): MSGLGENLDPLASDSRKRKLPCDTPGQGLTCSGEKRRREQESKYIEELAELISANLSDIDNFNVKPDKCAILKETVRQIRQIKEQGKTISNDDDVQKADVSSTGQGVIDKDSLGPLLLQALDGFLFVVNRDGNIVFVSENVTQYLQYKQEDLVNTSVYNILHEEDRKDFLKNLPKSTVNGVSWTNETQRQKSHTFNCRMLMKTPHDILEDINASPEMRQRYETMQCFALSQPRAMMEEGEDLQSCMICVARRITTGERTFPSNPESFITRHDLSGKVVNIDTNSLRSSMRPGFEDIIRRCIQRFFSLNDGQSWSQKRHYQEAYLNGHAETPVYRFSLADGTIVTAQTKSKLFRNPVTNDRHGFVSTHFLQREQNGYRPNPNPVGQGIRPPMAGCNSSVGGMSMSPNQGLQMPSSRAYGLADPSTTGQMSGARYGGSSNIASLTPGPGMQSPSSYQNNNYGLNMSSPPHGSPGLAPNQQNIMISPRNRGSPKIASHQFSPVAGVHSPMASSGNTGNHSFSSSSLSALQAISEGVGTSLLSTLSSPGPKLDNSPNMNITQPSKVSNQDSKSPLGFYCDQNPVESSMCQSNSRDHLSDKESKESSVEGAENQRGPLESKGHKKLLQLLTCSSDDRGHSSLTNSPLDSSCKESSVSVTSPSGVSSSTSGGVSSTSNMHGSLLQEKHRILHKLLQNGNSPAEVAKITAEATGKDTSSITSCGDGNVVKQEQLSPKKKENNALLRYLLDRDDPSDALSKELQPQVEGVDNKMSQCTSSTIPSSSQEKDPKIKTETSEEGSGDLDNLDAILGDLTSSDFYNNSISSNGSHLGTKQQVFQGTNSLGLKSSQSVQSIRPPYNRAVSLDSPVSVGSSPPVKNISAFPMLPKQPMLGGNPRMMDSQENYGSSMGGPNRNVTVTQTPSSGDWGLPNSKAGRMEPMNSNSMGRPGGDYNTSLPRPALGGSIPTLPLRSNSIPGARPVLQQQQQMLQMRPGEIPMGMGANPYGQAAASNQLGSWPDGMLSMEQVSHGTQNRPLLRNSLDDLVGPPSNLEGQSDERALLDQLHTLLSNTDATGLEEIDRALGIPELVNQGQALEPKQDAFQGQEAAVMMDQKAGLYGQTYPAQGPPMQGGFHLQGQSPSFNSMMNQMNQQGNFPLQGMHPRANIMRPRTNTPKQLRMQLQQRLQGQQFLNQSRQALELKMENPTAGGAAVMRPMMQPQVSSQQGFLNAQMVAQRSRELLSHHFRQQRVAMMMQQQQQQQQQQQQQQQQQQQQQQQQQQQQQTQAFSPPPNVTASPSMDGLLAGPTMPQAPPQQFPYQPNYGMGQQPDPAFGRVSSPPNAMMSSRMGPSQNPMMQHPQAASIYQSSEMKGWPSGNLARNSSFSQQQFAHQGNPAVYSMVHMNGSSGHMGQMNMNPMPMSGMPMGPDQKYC
# Nuclear receptor subfamily 5 group A member 2 (Homo sapiens), sequence (O00482 whole entry, looked up): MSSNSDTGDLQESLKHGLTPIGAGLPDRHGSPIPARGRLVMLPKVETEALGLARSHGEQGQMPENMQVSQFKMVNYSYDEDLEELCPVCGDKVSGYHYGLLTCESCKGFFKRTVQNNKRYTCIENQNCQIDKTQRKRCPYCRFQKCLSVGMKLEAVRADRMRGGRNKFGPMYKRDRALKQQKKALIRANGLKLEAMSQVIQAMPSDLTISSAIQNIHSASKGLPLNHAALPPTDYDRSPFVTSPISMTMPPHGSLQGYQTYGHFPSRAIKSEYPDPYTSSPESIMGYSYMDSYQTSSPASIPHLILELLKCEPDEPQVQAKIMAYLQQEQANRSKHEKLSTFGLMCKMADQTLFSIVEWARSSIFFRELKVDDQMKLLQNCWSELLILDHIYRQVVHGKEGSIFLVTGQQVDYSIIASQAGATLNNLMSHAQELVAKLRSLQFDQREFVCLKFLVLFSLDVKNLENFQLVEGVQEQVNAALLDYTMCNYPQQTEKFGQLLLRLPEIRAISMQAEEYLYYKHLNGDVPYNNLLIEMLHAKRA
# Steroidogenic factor 1 (Homo sapiens), sequence (Q13285 whole entry, looked up, the tested form may be a part): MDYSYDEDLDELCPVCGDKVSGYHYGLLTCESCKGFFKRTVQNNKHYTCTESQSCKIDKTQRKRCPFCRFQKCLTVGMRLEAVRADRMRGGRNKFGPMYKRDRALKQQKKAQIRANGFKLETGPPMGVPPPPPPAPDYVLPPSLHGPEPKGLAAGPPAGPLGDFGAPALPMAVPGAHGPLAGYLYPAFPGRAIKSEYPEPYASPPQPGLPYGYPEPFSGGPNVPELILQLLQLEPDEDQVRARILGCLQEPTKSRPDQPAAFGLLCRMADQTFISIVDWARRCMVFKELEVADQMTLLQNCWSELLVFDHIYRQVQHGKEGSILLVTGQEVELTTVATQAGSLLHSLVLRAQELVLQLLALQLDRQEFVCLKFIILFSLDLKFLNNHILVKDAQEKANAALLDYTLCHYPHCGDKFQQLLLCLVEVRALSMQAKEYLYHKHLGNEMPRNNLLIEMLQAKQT
# Platelet-activating factor acetylhydrolase (Homo sapiens), sequence (Q13093 whole entry, looked up): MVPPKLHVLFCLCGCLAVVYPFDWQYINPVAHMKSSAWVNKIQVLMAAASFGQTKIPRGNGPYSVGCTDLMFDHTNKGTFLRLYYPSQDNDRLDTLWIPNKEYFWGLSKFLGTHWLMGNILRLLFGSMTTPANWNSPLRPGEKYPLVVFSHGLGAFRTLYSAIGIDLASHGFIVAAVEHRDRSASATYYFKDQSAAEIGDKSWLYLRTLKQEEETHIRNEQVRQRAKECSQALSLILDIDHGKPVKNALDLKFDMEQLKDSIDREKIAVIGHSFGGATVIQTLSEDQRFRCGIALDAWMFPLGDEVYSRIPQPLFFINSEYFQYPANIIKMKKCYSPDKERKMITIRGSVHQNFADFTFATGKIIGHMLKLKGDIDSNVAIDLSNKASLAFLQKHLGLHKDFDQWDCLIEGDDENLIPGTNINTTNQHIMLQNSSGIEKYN
# COUP transcription factor 2 (Homo sapiens), sequence (P24468 whole entry, looked up): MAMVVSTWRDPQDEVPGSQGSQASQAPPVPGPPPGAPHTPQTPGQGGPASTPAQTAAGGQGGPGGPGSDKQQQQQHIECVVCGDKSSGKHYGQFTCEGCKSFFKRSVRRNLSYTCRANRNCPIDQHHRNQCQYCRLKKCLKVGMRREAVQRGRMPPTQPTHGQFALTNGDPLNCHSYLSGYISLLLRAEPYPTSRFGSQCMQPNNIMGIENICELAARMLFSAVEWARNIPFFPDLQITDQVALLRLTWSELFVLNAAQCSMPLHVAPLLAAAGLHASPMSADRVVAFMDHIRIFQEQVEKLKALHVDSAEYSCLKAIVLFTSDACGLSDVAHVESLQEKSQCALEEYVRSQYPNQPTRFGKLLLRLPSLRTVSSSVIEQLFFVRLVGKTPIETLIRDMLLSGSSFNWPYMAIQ
smiles,measurement,setting,value
COc1ccc(C2=Nc3cc(C)ccc3OC2)cc1,inhibition,[1],19.3%
same,inhibition,[2],-18.5%
same,inhibition,[3],-114%
Cc1ccc(Nc2ccccc2N)cc1,inhibition,[1],24.3%
same,inhibition,[2],22.9% (active)
same,inhibition,[3],6.8%
same,inhibition,[4],53.1% (active)
N#Cc1nc(COc2ccc(-c3ccccc3)cc2)oc1NCc1cccnc1,inhibition,[1],35.1%
same,inhibition,[2],2.23%
same,inhibition,[3],12.9%
CCN1/C(=C\c2ccc3ccccc3[n+]2CC)Sc2cc(C)ccc21,inhibition,[1],86.2% (active)
same,inhibition,[2],33.4% (active)
same,inhibition,[3],19% (active)
same,inhibition,[5],2.61%
same,inhibition,[6],34.1% (active)
same,inhibition,[7],5.58% (active)
same,inhibition,[8],16.1%
same,inhibition,[9],35.8%
same,inhibition,[10],70.5% (active)
same,inhibition,[11],32.7%
same,inhibition,[12],67.9% (active)
same,inhibition,[13],98.3% (active)
same,inhibition,[14],87.5% (active)
same,inhibition,[15],59.5% (active)
same,inhibition,[16],107% (active)
same,inhibition,[17],86.4% (active)
same,inhibition,[18],83.4% (active)
same,inhibition,[19],10.8%
same,inhibition,[20],66.5% (active)
Cc1ccc(-n2ncc3c(N4CCN(c5ccc(F)cc5)CC4)ncnc32)c(C)c1,inhibition,[1],46.6% (active)
same,inhibition,[2],22.4% (active)
same,inhibition,[3],14.9%
CC(C)(C)C(=O)c1cnc(Nc2ccccc2)s1,activation (% of control),[21],164% (active)
same,activation (% of control),[22],121%
same,activation (% of control),[23],105%
same,activation,[24],13.6% (active)
same,activation,[25],0.48%
Cc1ccc(-c2cc(C(=O)N/N=C/C=C/c3ccco3)c3ccccc3n2)cc1C,inhibition,[1],-39.2%
same,inhibition,[2],12.6%
same,inhibition,[3],-40.9%
COc1cccc(/C=C/c2ccc3ccccc3n2)c1OC(C)=O,inhibition,[1],25.2%
same,inhibition,[2],32.1% (active)
same,inhibition,[3],-9.23%
COc1cc(/C=N/O)ccc1OCc1ccc([N+](=O)[O-])cc1,activation (% of control),[21],234% (active)
same,activation (% of control),[22],131%
same,activation (% of control),[23],123% (active)
same,activation,[24],15.5% (active)
same,activation,[25],0.71%
CCOc1cccc(/C=C/c2ccc3ccccc3n2)c1OC(C)=O,inhibition,[1],-2.03%
same,inhibition,[2],-34.1%
same,inhibition,[3],-15.3%
COc1cc(N=Cc2c(O)[nH]c3ccccc23)cc(OC)c1OC,inhibition,[1],49.1% (active)
same,inhibition,[2],27% (active)
same,inhibition,[3],-12%
same,inhibition,[26],76.8% (active)
same,inhibition,[27],19.1%
same,inhibition,[9],28.2%
same,inhibition,[10],1.5%
same,inhibition,[13],73.8% (active)
same,inhibition,[14],58.7%
same,inhibition,[15],61.7% (active)
same,inhibition,[16],54.4% (active)
same,inhibition,[17],69.2% (active)
same,inhibition,[18],25.2%

# From PubChem BioAssay
